22 molecules from article PMC12136788 can be followed below.

Changes are numbered by the printed parent chain. In all, about 24,000 sequences were measured (“enrichment r”: median about 0.99, highest 2% from about 3.7 on). The sample as a whole holds a higher share of the highest values than the screen did.

The labels stand for the following.
T1: UNK ZnF1-3 (human, UniProt Q9C0B0 31-174)
T1 sequence: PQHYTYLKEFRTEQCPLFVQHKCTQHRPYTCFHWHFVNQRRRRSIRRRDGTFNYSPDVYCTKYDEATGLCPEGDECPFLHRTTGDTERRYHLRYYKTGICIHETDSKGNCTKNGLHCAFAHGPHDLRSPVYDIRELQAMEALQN

B1: 186301657_186302230_1024_CDS_ENSG00000090520_ENST00000265028|human|control|control (ssRNA)
RNA: GGGAGUUCUACAGUCCGACGAUCGGAAAUAUGUACCUUGUGACCAUCCAAGUGAGUAAUAUCCAUCUCAAAGCCAACCAGUGACUCAACUAAUGAGAUUGUCACAUUUGUGUACAAAUCAUCUCCUCUCCUUUCAAAUAUUGGCAACAGAGGAUUGAGCAUCA
B2: 12963335_12971236_673_CDS_ENSG00000085415_ENST00000262124|human|control|control (ssRNA)
RNA: GGGAGUUCUACAGUCCGACGAUCAUAUUCAAAAAUCUGAACCUUGGCCAUUGCGUUGGGGCUACUGUCAUCACUUCCUACGGCGAUCAUGGGGGAAUGAGCACGAGAGCUUGAAGGGUUCCAAGAAAUACAACUACAGCUUAGCAACAGAGGAUUGAGCAUCA
B3: chr1:154966221:154966222:+_ENSMUSG00000042751_ENSMUST00000043313|mus_mus|FALSE|FALSE (ssRNA)
RNA: GGGAGUUCUACAGUCCGACGAUCUGCAACUCGAAUGCAGUUUUUAUUGAGUUGACUUCCAUAAAGCAAAUCUCACUCUUAAAUUAGCAGAUAUGAUUUUUUAAAAAAUUAAAAAAAAAAAAGCUUCCUCCUCCCCAUUCCAACCAACAGAGGAUUGAGCAUCA
B4: chr16:67134085:67134086:+_ENSG00000067955_ENST00000412916|hu_hu|FALSE|FALSE (ssRNA)
RNA: GGGAGUUCUACAGUCCGACGAUCCUGAAUUGACUGUGUCAGUUUUUCACCCUUUAAAAUAAUGCCAUUUAAUGAUAAAAUACAUUUUUCAAAAAUUCAGAAAUGUAGUAACAUUUAAUAAAUGUGACCAUGAAAAAUAUUUGUCAACAGAGGAUUGAGCAUCA
B5: chr16:67134085:67134086:+_ENSG00000067955_ENST00000412916|hu_mus|FALSE|FALSE (ssRNA)
RNA: GGGAGUUCUACAGUCCGACGAUCGAAUUGACCAUGUCAGUUUUUAAAAUUUUCUAAAAUAAUGCCAUUUUAUGAUAAAAUACAUUUUUGCAAAAAUUCAGAAAUGUAGUAACAUUUAAUGAAUACGACCACGGAAAGUAUUGUCAACAGAGGAUUGAGCAUCA
B6: chr5:6374476:6374477:-_ENSG00000133398_ENST00000255764|hu_mus|FALSE|FALSE (ssRNA)
RNA: GGGAGUUCUACAGUCCGACGAUCUAGGCUUUUAAAUUUCUUCAUUGUGUCGAUCUUGCCCUUGACUUGCUCGUUUUUAGCUAGAGCCCUCUCCAGGCAUUCUUUGGUGUAGAGCUGGGGAUUCCGACCUUGAUCAAUGUAUUCCAACAGAGGAUUGAGCAUCA
B7: 117884203_117884323_1758_3pUTR_ENSG00000047932_ENST00000052569|human|control|control (ssRNA)
RNA: GGGAGUUCUACAGUCCGACGAUCAAAUUGCUUUACAUGCAAUAGCUAAUUAUGGUCUACCACAGAAAACAGGGUGUUUUAUGCAUUGAGAAUUGUUCACAUGAAGCCCUGAGGUACCCGCCUUUCAUUUAGGCAACAAACAGCCAACAGAGGAUUGAGCAUCA
B8: 48376308_48376428_337_CDS_ENSMUSG00000031558_ENSMUST00000170109|mouse|control|control (ssRNA)
RNA: GGGAGUUCUACAGUCCGACGAUCGGGCACACUGCGCAGUGCCAGCCCAUGACAGUCCACCGUGCUGCCUGAACAGGAGCACUGGGCCGGGCACGCCUGCGGCGCCACCUUGUUCAAGAUCGACAACACUAACCCCAGCGAUAGCAACAGAGGAUUGAGCAUCA
B9: chr5:92873050:92873051:-_ENSMUSG00000029426_ENSMUST00000031377|mus_hu|FALSE|FALSE (ssRNA)
RNA: GGGAGUUCUACAGUCCGACGAUCCAGCACCCAACAACAACAAAAUUACUAUACAAGGGUUUAUUAAAUACUUGCUAGACACAUAAAAGAACAAUUUCAGAGCCCACAUGAUUUUAUAAAGCUUAAUGGCCAGCCAUGUCAGCCCAACAGAGGAUUGAGCAUCA
B10: chr1:60041781:60041782:+_ENSMUSG00000041040_ENSMUST00000036540|mus_hu|FALSE|FALSE (ssRNA)
RNA: GGGAGUUCUACAGUCCGACGAUCAAGUUUACAAUAGUAAAGUAAAUGCAGUAGUGGCAAAUUUUCUUUUAUUUUCCUUCACAAAAGAAAAUCUUUAUAACCCAGUCCUAGUCUUGGACAUAGUGAAAGCUAUAAAUUCUGACUCAACAGAGGAUUGAGCAUCA
B11: chr7:126859785:126859786:-_ENSMUSG00000030942_ENSMUST00000033236|mus_hu|FALSE|FALSE (ssRNA)
RNA: GGGAGUUCUACAGUCCGACGAUCUAUAUUACACACAAAUGUUAAAAAAAAAAAAAAAAAACAGACAUAAACAAGAAAAUCACAAAAGUACAAAAACUUCACUAAACAAUUCACUUCUAACCUACAUGAUCCACAUUUUUGCAACAACAGAGGAUUGAGCAUCA
B12: chr5:40767622:40767623:-_ENSG00000132356_ENST00000397128|hu_mus|hu_hu_hu_mus_False|38_48 (ssRNA)
RNA: GGGAGUUCUACAGUCCGACGAUCAUCUUUUAUUGCGGCCCUCUUCAUGGGAUCCACCUGCAGCAUAUGUUUCAAAAGGCUGAUUACAGAAGGAUUUAAAUAUUGAGGGGUAUAAAAGAUCCCAUCACAUAUCUUCUUAAAAAGCAACAGAGGAUUGAGCAUCA
B13: chr16:57153313:57153314:+_ENSMUSG00000022752_ENSMUST00000166897|mus_mus|FALSE|FALSE (ssRNA)
RNA: GGGAGUUCUACAGUCCGACGAUCCAAAAAAAAUUAAAAAGGAUUAAUUGAAUACAAAAGAAGUAUAUUUUACAGCACUUACUAUGUUAAAAACUAACAUACUAUAAAAUACUCACAUAUUAUACAAACAGCUAUAAAAAAACACAACAGAGGAUUGAGCAUCA
B14: chr14:102516957:102516958:+_ENSG00000197102_ENST00000360184|hu_hu|FALSE|FALSE (ssRNA)
RNA: GGGAGUUCUACAGUCCGACGAUCAGCUCAGACCUUCCAAAUAUUUUAAAAAUGAAUAAAUGUUAAAUACCAACUUUCACUAUUACAGAAAGGGGCAGCUAGAAAAGUUUACUCUGUGCACAAGACUGCGACACCCCGCUCGUACAACAGAGGAUUGAGCAUCA
B15: chr16:57153313:57153314:+_ENSMUSG00000022752_ENSMUST00000166897|mus_mus|motif|central (ssRNA)
RNA: B13 RNA with U82G, A83G
B16: chr5:92873050:92873051:-_ENSMUSG00000029426_ENSMUST00000031377|mus_hu|motif|central (ssRNA)
RNA: B9 RNA with U75G, A76G
B17: chr4:154931852:154931853:+_ENSMUSG00000029064_ENSMUST00000030940|mus_mus|FALSE|FALSE (ssRNA)
RNA: GGGAGUUCUACAGUCCGACGAUCUUUUAUUGUAGUAUUUCCUUUUAAAAUUGGACCAACCCAAAACAAAAUGAAACCAAAAAAACAAAAACAAAACAAAAUAACAAAAUAAACCAAAAACAAUGGCCCCAGAAAAAAUGCACACAACAGAGGAUUGAGCAUCA
B18: 57609423_57609543_1342_3pUTR_ENSG00000101166_ENST00000355937|human|control|control (ssRNA)
RNA: GGGAGUUCUACAGUCCGACGAUCACUAAGUUACAAAACUUGGGCAAAUCAAUACAGUACUCUUUUAUAAUGAAACCAUACUUUUGUUGGAGUCAUGUUACUUUAGUGAUAAUUUUCACUCCAAAAAUAUUUAAGUACCAAAUCCAACAGAGGAUUGAGCAUCA
B19: chr8:13147844:13147845:+_ENSMUSG00000031446_ENSMUST00000016680|mus_mus|FALSE|FALSE (ssRNA)
RNA: GGGAGUUCUACAGUCCGACGAUCAAUAUUAACAAUUUGUAGACACAAUGAACUUAAAAAUAAGAAGUAGAAAUAGAAAUCUAUUUGGUCUUUCAGAGACCACAUCAUAGAACUCAUAAAUGAAAAUGUACAAAUAUAGAAAUGCAACAGAGGAUUGAGCAUCA
B20: chr15:63448706:63448707:-_ENSG00000185088_ENST00000411926|hu_hu|FALSE|FALSE (ssRNA)
RNA: GGGAGUUCUACAGUCCGACGAUCUGAUCUUGUAGCAACCUGGACAUUUUACAUCCAUAAAGUAAGAAUUUGGACUUUGUACUAGGCGUUUCUUUUUAUGUUUUUUCUUUUCCUCUUCCAAGGACGGAUGUAGUAAAUCUCUAGCAACAGAGGAUUGAGCAUCA
B21: chr15:51674161:51674162:-_ENSMUSG00000022312_ENSMUST00000022925|mus_mus|motif|central (ssRNA)
RNA: GGGAGUUCUACAGUCCGACGAUCCUGAACAACCUCAGUGCCUUGUCCUUCUUCUUGAUAAUGUUUGAUUAUCUUUAAUACGGCCAGGCCGUCGAUCUGCACCUGCUUCACGGCCGAAUCUCCGGAGCCGCCUUUGCCUUUGCCCAACAGAGGAUUGAGCAUCA
B22: 109540647_109541272_703_CDS_ENSG00000076248_ENST00000242576|human|control|control (ssRNA)
RNA: GGGAGUUCUACAGUCCGACGAUCACGAACCGUGAGGACAGCGUUGAGAAGGAGAACACCUUGCUUGGCCCACCCAGAUAAAUCUCCAUGGCCAGGAUGAACAAAAUCCUCUAUGUCUGUAGACAACUCUUUAUAAAUGUUCUCCAACAGAGGAUUGAGCAUCA

In the test the target is T1, UNK ZnF1-3. In words: nsRBNS (natural sequence RNA bind-n-seq); RBNS binding buffer (assumed for nsRBNS): 25 mM Tris pH 7.5, 150 mM KCl, 3 mM MgCl2, 0.01% Triton X-100, 500 ug/ml BSA, 20 U/ml SUPERase-In, 4 C; UNK is unkempt and MSI1 is Musashi-1; names of the RNAs are library labels; protein concentration not given here; high values mean tight binding.
B1 displayed a binding signal of 0.986 enrichment R.

B2: the binding signal amounted to 2.14 enrichment R.

As for B3, the binding signal is 3.32 enrichment R.

Turning to B4, the binding signal came out at 0.889 enrichment R.

For the molecule B5, the binding signal is 4.09 enrichment R.

For the molecule B6, the binding signal was determined as 0.465 enrichment R.

For the molecule B7, the binding signal was 1.15 enrichment R.

In the case of B8, the binding signal was found to be 0.634 enrichment R.

The molecule B9 registered a binding signal of 3.35 enrichment R.

For the molecule B10, the binding signal stood at 0.593 enrichment R.

In the case of B11, the binding signal came to 10.5 enrichment R.

The molecule B12 yielded a binding signal of 1.64 enrichment R.

On to B13, for which the binding signal turned out to be 11.1 enrichment R.

As for B14, the binding signal is 3.32 enrichment R.

On to B15, for which the binding signal was found to be 3.65 enrichment R.

B16: the binding signal was 4.28 enrichment R.

Regarding B17, the binding signal amounted to 3.7 enrichment R.

Consider B18, for which the binding signal was 0.487 enrichment R.

For the molecule B19, the binding signal turned out to be 3.41 enrichment R.

For the molecule B20, the binding signal turned out to be 0.655 enrichment R.

B21 gave a binding signal of 0.51 enrichment R.

In the case of B22, the binding signal is 1.34 enrichment R.
